According to the supplement of paper PMC3334620:
Over roughly 33,000 sequences, “E-score (-0.5 to 0.5)” has its median near -0.012; the highest 2% begin near 0.27. For the sample, the highest values were picked, then their nearest neighbours and some sequences at random.

Target: T1, Vhr1 (UniProt P40522)
T1 sequence: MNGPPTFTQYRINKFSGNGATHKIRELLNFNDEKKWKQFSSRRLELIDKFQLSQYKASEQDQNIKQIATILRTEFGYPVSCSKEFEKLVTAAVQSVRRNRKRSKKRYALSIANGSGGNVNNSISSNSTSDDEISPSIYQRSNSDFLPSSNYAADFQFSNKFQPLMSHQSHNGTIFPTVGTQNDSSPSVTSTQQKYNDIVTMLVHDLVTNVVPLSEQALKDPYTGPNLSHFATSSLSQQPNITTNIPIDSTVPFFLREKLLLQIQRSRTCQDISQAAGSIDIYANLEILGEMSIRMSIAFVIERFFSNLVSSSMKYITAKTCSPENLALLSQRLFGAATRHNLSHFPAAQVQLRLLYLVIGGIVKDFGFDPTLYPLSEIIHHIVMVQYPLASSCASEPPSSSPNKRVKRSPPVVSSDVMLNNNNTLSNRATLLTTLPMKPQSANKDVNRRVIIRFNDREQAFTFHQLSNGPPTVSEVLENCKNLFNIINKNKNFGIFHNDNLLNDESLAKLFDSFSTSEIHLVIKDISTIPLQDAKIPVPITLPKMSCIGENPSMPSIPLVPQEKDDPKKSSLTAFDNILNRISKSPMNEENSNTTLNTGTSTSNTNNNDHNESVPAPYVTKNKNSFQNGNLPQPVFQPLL
Assay: PBM E-score (8-mer binding enrichment) (E-score (-0.5 to 0.5)); higher = stronger / more preferred TF binding
Settings: protein concentration: 200 nM; construct: GST-full length
Description: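 Universal 'all 10-mer' protein binding microarrays (Agilent AMADID 015681) probed with GST-tagged S. cerevisiae TFs (full-length or DBD) made by in vitro transcription/translation (PURExpress), about 100-200 nM. Bound TF was detected with fluorescent anti-GST. Each ungapped 8-mer (which stands for itself and its reverse complement) is scored by the PBM enrichment score (E-score), a modified Wilcoxon-Mann-Whitney statistic from -0.5 to +0.5, computed with the Universal PBM Analysis Suite. Scale: above 0.35 generally sequence-specific binding.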

Sequence | PBM E-score
ACTCCCAA | 0.112
CGTTTCGC | -0.0307
ACTCAGTA | 0.281
AGGCTGGC | 0.00081
CCTCTGCC | -0.286
CACTCAGC | 0.044
AGTCGCGC | 0.374
ATGACGCG | 0.162
ATTGAAGC | -0.163
GTTGATTA | 0.239
CCCAATAG | -0.0738
ACACTTTA | -0.0402
GGGGGTGA | 0.132
TAGATTCA | -0.0459
AAATAACG | -0.00647
GAGGATAA | 0.0571
AGCGGTCG | -0.301
CTGGGTCA | 0.11
AGTAGTCA | 0.401
ATCGCAAT | 0.157
AACCAACT | 0.0869
GTGTATCA | 0.275
GAGACTTA | -0.164
CGGTCATA | -0.0676
GAAATTTA | -0.157

Sequence | PBM E-score
AGTTGCAT | -0.0357
CCGGTCCG | 0.112
CTGATCGA | 0.0718
CTCATATC | 0.203
CAACCATC | 0.0512
GTACCTAA | -0.0816
AAACCCGC | 0.0774
AAGAAAGC | -0.174
GTAGTTGA | 0.277
GATATATC | 0.0354
ACCCGCCG | 0.197
AAGTCCGA | -0.205
CTGTGTAA | 0.134
ACACATAA | 0.119
CGGTTGAC | -0.0106
ACAGGGAC | -0.138
ACTTGCTC | -0.057
GCATAACA | -0.116
CAAACAGG | 0.0517
CTCCCCCC | -0.0954
CAGAGTCC | 0.0441
AGTGAGAC | 0.0195
AACGACTC | 0.292
CACGGTGC | 0.0709
GAGAGTAA | 0.0595

Sequence | PBM E-score
GTACTCAC | 0.263
GAGGTATA | 0.113
GCAGATTA | 0.0608
ACTGAGTC | 0.454
AACTCAGC | -0.023
ACTCGCGG | 0.209
GAGAGTCC | -0.0872
CAGTCACC | 0.307
AATCACCG | 0.266
AGTCGCCG | 0.246
CACACACC | 0.235
GACTATAA | 0.0359
TGCTCAAA | -0.193
ATCATGGC | 0.143
GGTCACGA | 0.09
ACTGCTCA | 0.0795
ATTTGGTG | -0.068
ACTCTTAA | -0.233
ATGAAGTG | -0.149
AGGGGTGA | -0.0936
AGTCTTGC | 0.0289
AGTGATAG | -0.0174
CCATCCTC | 0.0474
GCGCCAAC | -0.0311
ACACACAG | 0.353

Sequence | PBM E-score
CCCGCTAG | -0.249
CGCGATTC | 0.278
ATACCCAC | 0.176
GGCGCGCA | 0.121
GGGAGTTA | -0.144
ATGATACC | 0.124
ACTCCACG | -0.104
CACTCCAC | 0.0458
TCCCGCCA | 0.0546
GTGACTGA | 0.384
AATCATGA | 0.331
CAAGACGA | -0.109
CTCAATCA | 0.33
ACTTGCGA | 0.0242
CACTCGTA | -0.0431
ACTGATTG | -0.00926
AATTGGCT | -0.0912
GATGAGTA | 0.382
CATGGAGA | 0.155
CGCGGGCC | 0.187
AACTATGA | 0.22
CAGGAGTC | 0.373
CATATCGG | 0.0424
GTCACAAA | -0.0213
CTGATTTA | 0.00054

Sequence | PBM E-score
CGACAGAG | 0.0418
CATATCGA | 0.292
AGACCTTA | 0.0612
AGTAGTTG | 0.29
ATCATGAC | 0.335
CCCAACTC | 0.134
GTGGTTCA | 0.254
AAAGTCAG | 0.119
TCCCGGGA | -0.0779
GGCGGGGA | 0.409
AGGATCCA | 0.0343
GGACTCCA | 0.13
AAGACTCA | 0.317
TACCAACA | 0.145
CGAATCAC | 0.331
AGATCACC | -0.0605
ATGGGTGG | 0.242
TCGTCGCA | 0.111
GAAGATAA | -0.0175
AATTCGGA | 0.0232
ACCCATGG | 0.211
AACCAGGA | -0.00068
ACTGATAG | 0.167
AAAGTCAC | 0.246
AACTGATC | 0.157

Sequence | PBM E-score
AGTCGGTG | 0.246
CACCGCCC | 0.293
AATGACTC | 0.463
GCACCGCA | 0.0151
AGGACTGG | 0.113
AAGAGTGG | -0.0723
ACATGTGC | 0.117
CTGATTGC | 0.035
AGTCAGTG | 0.375
ACTACACA | 0.327
GGTACTCA | 0.281
AACTCATA | 0.141
AACCATGC | 0.234
ACACGGAT | 0.287
CCTCGGCG | 0.283
AATCAGAC | 0.201
GGTTTCTA | -0.122
AGAGGTAT | 0.144
AGACTCCC | -0.00382
GTGAATAA | 0.16
CCAGTCAA | 0.045
GTCACCGA | 0.256
TACCAAGA | 0.0906
CACTACTC | 0.205
CGTGACAA | -0.0207

Sequence | PBM E-score
ACCATGTG | 0.295
CTAGCCTA | -0.153
CCGACTCG | 0.238
AGTCGGTA | -0.0272
ACTTGGGA | -0.155
AGGGTGGG | 0.282
ATTAGTTG | 0.0201
ACCAGTCT | 0.0104
CGCCCTCA | -0.16
AGTCATCC | 0.464
GCTGAGCA | 0.149
ACACACTC | 0.293
AGTCGCCA | 0.233
ACGGGTGA | 0.117
GATGGGTA | 0.285
ATTAGTTA | 0.143
GACACACC | 0.28
AATGGTTC | 0.212
CTGATTAC | 0.278
CCTGACTC | 0.479
ACTGGCAC | -0.113
CCGCCCCC | -0.17
